# According to ChEMBL document CHEMBL2218924, “A broad activity screen in support of a chemogenomic map for kinase signalling research and drug discovery” (Biochem J, 2013):
# How the values were obtained:
# [1] = molecular target: Tyrosine-protein kinase SYK (Homo sapiens) (UniProt P43405); conditions: at 10 µM
# [2] = molecular target: T1, Mitogen-activated protein kinase kinase kinase 7 (Homo sapiens) (UniProt O43318); conditions: at 1 µM
# T1 sequence (whole entry): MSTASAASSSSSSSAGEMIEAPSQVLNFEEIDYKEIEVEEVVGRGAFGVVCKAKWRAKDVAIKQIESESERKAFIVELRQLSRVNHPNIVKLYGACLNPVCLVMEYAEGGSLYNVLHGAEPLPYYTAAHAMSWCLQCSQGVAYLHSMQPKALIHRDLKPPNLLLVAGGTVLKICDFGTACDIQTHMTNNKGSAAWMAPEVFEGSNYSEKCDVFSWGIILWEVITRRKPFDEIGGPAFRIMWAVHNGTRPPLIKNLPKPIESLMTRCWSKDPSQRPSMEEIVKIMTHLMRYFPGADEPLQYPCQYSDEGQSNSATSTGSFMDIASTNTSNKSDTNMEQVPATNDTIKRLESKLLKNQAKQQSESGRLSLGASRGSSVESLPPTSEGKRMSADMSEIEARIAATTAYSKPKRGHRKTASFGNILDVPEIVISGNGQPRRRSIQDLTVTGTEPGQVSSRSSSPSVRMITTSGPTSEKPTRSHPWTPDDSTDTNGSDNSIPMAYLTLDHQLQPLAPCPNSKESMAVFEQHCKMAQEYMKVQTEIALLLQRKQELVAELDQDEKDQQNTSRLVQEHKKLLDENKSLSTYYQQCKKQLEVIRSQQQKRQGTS
# [3] = molecular target: T1, Mitogen-activated protein kinase kinase kinase 7 (Homo sapiens); conditions: at 10 µM
# [4] = molecular target: T2, Serine/threonine-protein kinase TAO1 (Homo sapiens) (UniProt Q7L7X3); conditions: at 1 µM
# T2 sequence (whole entry): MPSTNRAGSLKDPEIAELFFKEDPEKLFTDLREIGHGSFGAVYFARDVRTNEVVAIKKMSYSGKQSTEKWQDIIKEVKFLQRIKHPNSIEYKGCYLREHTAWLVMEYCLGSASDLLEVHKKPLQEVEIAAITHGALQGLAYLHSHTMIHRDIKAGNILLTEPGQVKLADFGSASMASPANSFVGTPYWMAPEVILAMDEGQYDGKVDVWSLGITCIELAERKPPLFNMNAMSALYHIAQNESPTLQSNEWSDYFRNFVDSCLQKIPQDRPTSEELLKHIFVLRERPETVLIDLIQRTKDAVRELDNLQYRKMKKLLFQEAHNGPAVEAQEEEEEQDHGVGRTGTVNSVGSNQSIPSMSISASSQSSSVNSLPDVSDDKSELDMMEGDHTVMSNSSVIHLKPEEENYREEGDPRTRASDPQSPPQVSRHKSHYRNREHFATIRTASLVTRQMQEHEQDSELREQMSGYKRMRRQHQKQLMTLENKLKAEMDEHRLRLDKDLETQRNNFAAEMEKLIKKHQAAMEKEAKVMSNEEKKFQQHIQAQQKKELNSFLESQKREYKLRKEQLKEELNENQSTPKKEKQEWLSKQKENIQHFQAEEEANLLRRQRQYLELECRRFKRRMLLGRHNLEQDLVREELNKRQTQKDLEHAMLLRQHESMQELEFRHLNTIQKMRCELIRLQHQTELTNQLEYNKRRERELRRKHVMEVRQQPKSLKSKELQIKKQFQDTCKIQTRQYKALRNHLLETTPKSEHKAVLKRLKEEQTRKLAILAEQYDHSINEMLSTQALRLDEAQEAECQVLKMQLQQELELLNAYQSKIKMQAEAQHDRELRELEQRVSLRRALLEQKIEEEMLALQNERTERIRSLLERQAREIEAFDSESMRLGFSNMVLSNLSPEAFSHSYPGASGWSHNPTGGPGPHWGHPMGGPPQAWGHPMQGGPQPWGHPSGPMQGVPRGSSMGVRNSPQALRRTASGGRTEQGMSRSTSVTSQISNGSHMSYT
# [5] = molecular target: T2, Serine/threonine-protein kinase TAO1 (Homo sapiens); conditions: at 10 µM
# [6] = molecular target: T3, Serine/threonine-protein kinase TAO2 (Homo sapiens) (UniProt Q9UL54); conditions: at 10 µM
# T3 sequence (whole entry): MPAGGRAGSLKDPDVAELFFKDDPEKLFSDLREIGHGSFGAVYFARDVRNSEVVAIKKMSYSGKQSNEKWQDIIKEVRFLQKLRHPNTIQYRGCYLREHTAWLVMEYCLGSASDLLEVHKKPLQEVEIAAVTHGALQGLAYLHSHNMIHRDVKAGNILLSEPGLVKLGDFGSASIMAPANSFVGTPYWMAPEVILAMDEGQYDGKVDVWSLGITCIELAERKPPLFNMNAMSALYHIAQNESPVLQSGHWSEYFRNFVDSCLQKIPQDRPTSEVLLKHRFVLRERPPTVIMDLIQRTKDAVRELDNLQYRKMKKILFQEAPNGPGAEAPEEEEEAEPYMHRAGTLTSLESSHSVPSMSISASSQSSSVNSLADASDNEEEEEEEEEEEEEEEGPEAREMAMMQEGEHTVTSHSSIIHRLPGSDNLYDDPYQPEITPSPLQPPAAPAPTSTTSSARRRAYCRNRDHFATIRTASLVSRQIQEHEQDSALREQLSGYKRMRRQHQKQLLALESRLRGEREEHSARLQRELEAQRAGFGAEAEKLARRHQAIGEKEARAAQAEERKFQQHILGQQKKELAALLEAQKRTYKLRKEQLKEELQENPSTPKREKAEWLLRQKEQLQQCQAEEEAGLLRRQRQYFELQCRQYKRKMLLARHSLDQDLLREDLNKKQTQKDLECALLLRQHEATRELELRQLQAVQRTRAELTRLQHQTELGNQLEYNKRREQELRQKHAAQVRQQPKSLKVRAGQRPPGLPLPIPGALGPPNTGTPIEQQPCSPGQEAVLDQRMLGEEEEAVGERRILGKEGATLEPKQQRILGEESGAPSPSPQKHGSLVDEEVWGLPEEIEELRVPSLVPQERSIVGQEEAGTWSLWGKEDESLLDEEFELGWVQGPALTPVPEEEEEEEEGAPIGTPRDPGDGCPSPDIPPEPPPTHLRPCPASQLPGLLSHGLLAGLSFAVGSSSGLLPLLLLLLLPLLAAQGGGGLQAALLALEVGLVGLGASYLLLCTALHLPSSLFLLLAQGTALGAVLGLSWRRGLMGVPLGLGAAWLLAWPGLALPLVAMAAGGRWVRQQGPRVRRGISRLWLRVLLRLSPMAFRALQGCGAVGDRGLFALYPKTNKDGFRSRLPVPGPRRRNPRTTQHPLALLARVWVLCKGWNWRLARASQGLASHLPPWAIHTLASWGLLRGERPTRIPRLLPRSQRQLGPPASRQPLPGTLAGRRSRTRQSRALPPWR
# [7] = molecular target: T4, Serine/threonine-protein kinase TAO3 (Homo sapiens) (UniProt Q9H2K8); conditions: at 1 µM
# T4 sequence (whole entry): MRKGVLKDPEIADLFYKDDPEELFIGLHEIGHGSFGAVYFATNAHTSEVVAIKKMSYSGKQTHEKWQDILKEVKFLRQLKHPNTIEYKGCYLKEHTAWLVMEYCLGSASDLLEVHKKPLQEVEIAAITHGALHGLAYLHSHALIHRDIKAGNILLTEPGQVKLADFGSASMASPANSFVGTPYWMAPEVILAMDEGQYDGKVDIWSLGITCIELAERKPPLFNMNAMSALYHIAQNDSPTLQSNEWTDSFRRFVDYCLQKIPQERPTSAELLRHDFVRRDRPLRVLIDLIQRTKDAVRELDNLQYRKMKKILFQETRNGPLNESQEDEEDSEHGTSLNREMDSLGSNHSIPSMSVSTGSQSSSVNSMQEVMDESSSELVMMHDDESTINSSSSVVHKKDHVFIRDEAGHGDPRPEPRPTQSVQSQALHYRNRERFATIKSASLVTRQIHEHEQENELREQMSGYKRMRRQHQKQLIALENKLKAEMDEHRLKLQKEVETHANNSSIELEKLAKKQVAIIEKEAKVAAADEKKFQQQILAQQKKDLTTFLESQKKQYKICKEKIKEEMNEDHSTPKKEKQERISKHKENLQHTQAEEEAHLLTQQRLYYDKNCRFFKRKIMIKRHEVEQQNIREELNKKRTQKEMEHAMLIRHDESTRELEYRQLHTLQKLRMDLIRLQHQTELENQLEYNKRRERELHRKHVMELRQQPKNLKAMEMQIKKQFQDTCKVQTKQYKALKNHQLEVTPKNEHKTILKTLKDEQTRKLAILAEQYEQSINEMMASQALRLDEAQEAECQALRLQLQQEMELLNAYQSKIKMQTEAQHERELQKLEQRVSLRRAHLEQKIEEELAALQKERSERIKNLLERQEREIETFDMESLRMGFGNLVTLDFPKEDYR
# [8] = molecular target: T4, Serine/threonine-protein kinase TAO3 (Homo sapiens); conditions: at 10 µM
# [9] = molecular target: T5, Serine/threonine-protein kinase TBK1 (Homo sapiens) (UniProt Q9UHD2); conditions: at 1 µM
# T5 sequence (whole entry): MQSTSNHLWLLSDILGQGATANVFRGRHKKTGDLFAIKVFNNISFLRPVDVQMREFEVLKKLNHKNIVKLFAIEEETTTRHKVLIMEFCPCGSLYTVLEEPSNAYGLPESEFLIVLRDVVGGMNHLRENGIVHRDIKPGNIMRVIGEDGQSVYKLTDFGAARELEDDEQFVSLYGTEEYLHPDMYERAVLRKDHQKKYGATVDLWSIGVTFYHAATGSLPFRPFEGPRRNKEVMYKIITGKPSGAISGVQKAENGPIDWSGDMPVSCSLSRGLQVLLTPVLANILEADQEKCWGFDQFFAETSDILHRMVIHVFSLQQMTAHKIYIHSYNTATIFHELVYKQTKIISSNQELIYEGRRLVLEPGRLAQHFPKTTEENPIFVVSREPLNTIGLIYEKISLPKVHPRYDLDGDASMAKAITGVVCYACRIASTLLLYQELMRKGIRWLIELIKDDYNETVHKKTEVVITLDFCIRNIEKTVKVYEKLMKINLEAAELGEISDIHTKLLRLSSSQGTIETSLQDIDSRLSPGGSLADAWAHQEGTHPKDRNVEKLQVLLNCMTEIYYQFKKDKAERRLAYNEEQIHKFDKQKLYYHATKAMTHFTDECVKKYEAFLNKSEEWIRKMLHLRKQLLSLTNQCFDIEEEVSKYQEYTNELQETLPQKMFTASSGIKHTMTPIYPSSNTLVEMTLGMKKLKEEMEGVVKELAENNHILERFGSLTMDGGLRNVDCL
smiles,measurement,setting,value
O=C1c2ccccc2-[n+]2ccc3c([nH]c4ccccc43)c21,residual activity,[1],90%
same,residual activity,[2],93%
same,residual activity,[3],82%
same,residual activity,[4],96%
same,residual activity,[5],86%
same,residual activity,[6],90%
same,residual activity,[7],89%
same,residual activity,[8],90%
same,residual activity,[9],58%
